Paper PMC4336329 (PLoS ONE, 2015)
Screen size: about 310,000 compounds; about 14,000 (4.5%) showed an effect of 50% or more. The effect is printed as a negative number. This excerpt belongs to a sample that is enriched for strong results.

Target: human ether-à-go-go-related gene (hERG) potassium channel (human, UniProt Q12809)
Experiment: primary screen, population patch clamp on CHO cells stably expressing hERG; higher = less effect of the substance
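Also: peak tail current of the secondary pulse compared with the same well before compound.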

Chain of human ether-à-go-go-related gene (hERG) potassium channel (Q12809 whole entry, looked up): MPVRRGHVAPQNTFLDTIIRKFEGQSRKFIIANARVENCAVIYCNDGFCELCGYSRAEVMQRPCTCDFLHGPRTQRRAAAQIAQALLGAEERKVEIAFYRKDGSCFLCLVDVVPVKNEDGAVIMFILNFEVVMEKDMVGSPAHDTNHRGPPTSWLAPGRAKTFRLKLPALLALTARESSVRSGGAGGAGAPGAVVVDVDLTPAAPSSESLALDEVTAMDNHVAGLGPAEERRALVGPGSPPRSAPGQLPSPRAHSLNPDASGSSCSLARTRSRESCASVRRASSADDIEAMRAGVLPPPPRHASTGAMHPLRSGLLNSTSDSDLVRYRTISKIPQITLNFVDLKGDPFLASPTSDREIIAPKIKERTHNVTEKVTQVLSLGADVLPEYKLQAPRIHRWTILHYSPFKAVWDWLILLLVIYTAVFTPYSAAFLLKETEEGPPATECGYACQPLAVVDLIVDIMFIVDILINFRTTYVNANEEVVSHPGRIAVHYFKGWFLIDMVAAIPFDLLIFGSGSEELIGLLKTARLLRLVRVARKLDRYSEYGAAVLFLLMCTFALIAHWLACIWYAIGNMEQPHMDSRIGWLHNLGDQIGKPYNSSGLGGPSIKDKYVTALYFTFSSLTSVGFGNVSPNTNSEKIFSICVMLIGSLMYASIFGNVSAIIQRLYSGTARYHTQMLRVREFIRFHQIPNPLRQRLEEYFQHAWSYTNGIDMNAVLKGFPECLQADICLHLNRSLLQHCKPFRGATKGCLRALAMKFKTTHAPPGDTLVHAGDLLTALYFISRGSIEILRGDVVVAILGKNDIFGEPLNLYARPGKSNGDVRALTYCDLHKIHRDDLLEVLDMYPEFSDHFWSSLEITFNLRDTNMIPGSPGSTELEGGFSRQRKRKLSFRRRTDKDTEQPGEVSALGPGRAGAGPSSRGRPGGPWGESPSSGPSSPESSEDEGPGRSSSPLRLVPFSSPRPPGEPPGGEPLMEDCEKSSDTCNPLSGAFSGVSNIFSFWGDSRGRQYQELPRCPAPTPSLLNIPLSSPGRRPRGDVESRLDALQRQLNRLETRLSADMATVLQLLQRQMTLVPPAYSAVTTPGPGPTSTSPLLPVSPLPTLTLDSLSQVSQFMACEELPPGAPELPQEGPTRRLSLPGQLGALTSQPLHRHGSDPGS

Q: For `CCOc1ccccc1CN1CCN(Cc2ccc(C)o2)CC1CCO` (centres unmarked), which “hERG current change (%, negative = inhibition) at 10uM” value is on record?
A: The value was -37.9%.

Q: How did the “hERG current change (%, negative = inhibition) at 10uM” value turn out when `CC(=O)c1ccc(-c2nnc(CCC(=O)N(C)Cc3cccc4cnccc34)o2)s1` was run?
A: Its value is -81.4%.

Q: With `COc1ccc2c(C(=O)c3ccc(C)cc3)n(Cc3ccc(C(N)=O)cc3)[n+]([O-])c2c1` as the compound, how does the “hERG current change (%, negative = inhibition) at 10uM” value read?
A: Its value is -12.5%.

Q: Which “hERG current change (%, negative = inhibition) at 10uM” value does the source give for `CC(=O)Nc1ccc(CN2CCCCCCC2)cc1` here?
A: The value was -4.11%.

Q: Which “hERG current change (%, negative = inhibition) at 10uM” value does the source give for `CCOc1ccc(N(CC(=O)Nc2ccccc2C(=O)N2CCOCC2)S(=O)(=O)c2ccc(F)cc2)cc1` here?
A: The value was -30.5%.

Q: With `CC(=O)NCCc1ccc(S(=O)(=O)Nc2ccc3c(c2)OCCO3)cc1` as the compound, how does the “hERG current change (%, negative = inhibition) at 10uM” value read?
A: Its value is 12.3%.

Q: `CC(C)(C)c1nnc(NS(=O)(=O)c2ccc([N+](=O)[O-])cc2)s1` was tested. Which “hERG current change (%, negative = inhibition) at 10uM” value did it give?
A: Its value is 28.3%.

Q: With `CC(C)n1cc(CN2CCC(C(=O)Nc3cccc(-c4cscn4)c3)CC2)cn1` as the compound, how does the “hERG current change (%, negative = inhibition) at 10uM” value read?
A: Its value is -32.8%.

Q: `CC12CN3CC(C)(CN(C1)C31CCOCC1)C2=O` was tested. Which “hERG current change (%, negative = inhibition) at 10uM” value did it give?
A: Its value is 11.4%.

Q: Which “hERG current change (%, negative = inhibition) at 10uM” value does the source give for `CC(C)CN(CC(C)C)C(=O)COc1ccccc1C(N)=O` here?
A: The value was 7.55%.

Q: `COc1cc(C(=O)Nc2nc(-c3ccc(C)cc3)cs2)ccc1OCC(=O)N1CCOCC1` was tested. Which “hERG current change (%, negative = inhibition) at 10uM” value did it give?
A: The value was -18.9%.

Q: How did the “hERG current change (%, negative = inhibition) at 10uM” value turn out when `CC(C)C[C@@H](C(=O)NC1CCN(Cc2ccccc2)CC1)N1C(=O)N2CCc3c([nH]c4ccccc34)[C@@]2(C)C1=O` was run?
A: Its value is -53.2%.

Q: How did the “hERG current change (%, negative = inhibition) at 10uM” value turn out when `CCOc1ccc(C(=O)Nc2ccc(N3CCN(C(C)=O)CC3)cc2)cc1[N+](=O)[O-]` was run?
A: Its value is -45.5%.

Q: How did the “hERG current change (%, negative = inhibition) at 10uM” value turn out when `Cc1cccc(NC(=O)N(Cc2cc3cc(C)ccc3[nH]c2=O)CC2COCCO2)c1` (centres unmarked) was run?
A: The value was 6.43%.

Q: With `COc1ccc(CNC(=O)COC(=O)c2ccco2)cc1` as the compound, how does the “hERG current change (%, negative = inhibition) at 10uM” value read?
A: Its value is 28.3%.

Q: Which “hERG current change (%, negative = inhibition) at 10uM” value does the source give for `CCN(CC)c1ccc(S(=O)(=O)N2CCOCC2)cc1NC(=O)CSC(=S)N1CCCC1` here?
A: The value was -32.2%.

Q: `Cc1cc(NC(=O)CSc2nc3sc4c(c3c(=O)n2C)CCCC4)no1` was tested. Which “hERG current change (%, negative = inhibition) at 10uM” value did it give?
A: The value was 7.47%.

Q: Which “hERG current change (%, negative = inhibition) at 10uM” value does the source give for `COc1ccc([C@H]2CC(=O)C=C(c3cccc(Cl)c3)C2)cc1` here?
A: Its value is -11.8%.

Q: Which “hERG current change (%, negative = inhibition) at 10uM” value does the source give for `Cc1nc(Nc2ccccc2C(F)(F)F)sc1C(=O)N(C)C` here?
A: Its value is 21.7%.

Q: Which “hERG current change (%, negative = inhibition) at 10uM” value does the source give for `C[C@]12C[C@H](O)[C@@H]3c4ccc(O)cc4CCC3[C@@H]1CCC2=O` (some centres unmarked) here?
A: The value was 9.39%.

Q: With `O=C(/C=C/c1cccc([N+](=O)[O-])c1)N1CCN(c2ccc(F)cc2)CC1` as the compound, how does the “hERG current change (%, negative = inhibition) at 10uM” value read?
A: The value was -56.7%.

Q: For `O=C(/C=C/c1ccccc1)N(Cc1ccc(Cl)cc1)C1CCS(=O)(=O)C1` (centres unmarked), which “hERG current change (%, negative = inhibition) at 10uM” value is on record?
A: Its value is -30.6%.

Q: How did the “hERG current change (%, negative = inhibition) at 10uM” value turn out when `COc1ccc(N2CCN(C3CCCN(C(=O)CSC)C3)CC2)cc1` (centres unmarked) was run?
A: The value was 3.1%.
